Measured values from PubChem BioAssay (Tox21).
Records with an inconclusive call do not appear. The source made the active and inactive calls. Unless noted, the call rests on the fitted dose curve; in most records, active means well fitted curve in the direction sought with a large enough effect in the repeat runs; inconclusive means weak or mixed curves; inactive means no such curve, though single readings can be large; an effect the other way counts as inactive or inconclusive.

Legend:
[1] = qHTS assay to identify small molecule agonists of the vitamin D receptor (VDR) signaling pathway - cell viability counter screen (AID 743224); further: nearly all actives have a fitted effect of over 50% in size; further: potency means the concentration at half of the fitted maximal effect
How it was run: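 VDR-bla cells were preincubated 4 h at 37C/5% CO2, then exposed to compounds for 16 h. After the 2 h room-temperature bla FRET read, CellTiter-Glo was added to the same wells and luminescence read after 30 min.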

[2] = qHTS assay to identify small molecule antagonists of the vitamin D receptor (VDR) signaling pathway - cell viability counter screen (AID 743225); further: nearly all actives have a fitted effect of over 50% in size; further: potency means the concentration at half of the fitted maximal effect
How it was run: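 In this counter screen, VDR-bla HEK 293T cells receive test compound plus 3 nM final calcitriol for 16 h at 37C. Room-temperature steps of 2 h with the beta-lactamase substrate, then 30 min with CellTiter-Glo, precede the luminescence read.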

[3] = qHTS assay to identify small molecule agonists of the NFkB signaling pathway - cell viability counter screen (AID 1159515; calls by dose curve; further: series mostly up to about 61 µM; nearly all actives have a fitted effect of over 55% in size)
How it was run: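 NFkB-bla ME-180 cells, 2,000/well, were plated overnight at 37 C, 5% CO2, then exposed to compounds in DMSO for 5 hr. After the bla FRET read, CellTiter-Glo was added to the same wells; luminescence was read after 30 min at room temperature.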

[4] = qHTS assay to identify small molecule agonists of the endoplasmic reticulum stress response signaling pathway (AID 1159516; active means well fitted activation curve with a large enough effect in the signal ratio in the repeat runs, not every such curve was filed as active; the % refers to the signal ratio; further: potency means the concentration at half of the fitted maximal effect)
How it was run: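 CellSensor ESRE-bla HeLa cells, carrying a beta-lactamase reporter driven by the ER stress response element, were plated overnight and exposed to compounds for 5 hr at 37 C. Reporter activity was read as FRET substrate fluorescence after 2 hr at room temperature.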

[5] = qHTS assay to identify small molecule agonists of the endoplasmic reticulum stress response signaling pathway - cell viability counter screen (AID 1159517; calls by dose curve; further: series mostly up to about 61 µM; nearly all actives have a fitted effect of over 50% in size)
How it was run: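 ESRE-bla HeLa cells, 1,500 per well, seeded overnight then treated with compounds for 5 hr at 37 C. After the beta-lactamase read, viability in the same wells is measured by CellTiter-Glo luminescence after 30 min at room temperature.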

[6] = qHTS assay to identify small molecule antagonists of the retinoid-related orphan receptor gamma (ROR-gamma) signaling pathway - cell viability counter screen (AID 1159520); further: nearly all actives have a fitted effect of over 50% in size
How it was run: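 Tet-on ROR gamma CHO cells were given compounds for 2 hr, then doxycycline hyclate at 1 uM final, and incubated 16 hr at 37 C. Viability was measured as ATP content by CellTiter-Glo luminescence.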

[7] = biological target: Nuclear receptor ROR-gamma (Homo sapiens) (UniProt P51449); assay: qHTS assay to identify small molecule antagonists of the retinoid-related orphan receptor gamma (ROR-gamma) signaling pathway (AID 1159521)
How it was run: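 Screening format: cell-based luciferase reporter in CHO cells with doxycycline-inducible RORγ. Compound pre-exposure lasts 2 h, doxycycline is 1 uM final, induction runs 16 h at 37 C, and ONE-Glo luminescence is read.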

[8] = qHTS assay to identify small molecule agonists of the AP-1 signaling pathway - cell viability counter screen (AID 1159525; calls by dose curve; further: nearly all actives have a fitted effect of over 55% in size)
How it was run: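 AP-1-bla ME-180 cells in Opti-MEM with 0.5% dialyzed FBS, compound exposure 5 h at 37 C in 15-point titration. Viability read in the same wells as ATP content by CellTiter-Glo luminescence, normalised to tetra-n-octylammonium bromide and DMSO controls.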

[9] = qHTS assay to identify small molecule agonists of the AP-1 signaling pathway (AID 1159526; calls by dose curve)
[10] = qHTS assay to identify small molecule agonists of the peroxisome proliferator-activated receptor delta (PPARd) signaling pathway - cell viability counter screen (AID 743211); further: nearly all actives have a fitted effect of over 55% in size
How it was run: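 Following 5 h plating at 37 C and 5% CO2, PPARd UAS-bla HEK293H cells took up test compounds for 17 h. Viability was quantified by luminescence 30 min after CellTiter-Glo addition at room temperature.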

[11] = qHTS assay to identify small molecule antagonists of the peroxisome proliferator-activated receptor delta (PPARd) signaling pathway - cell viability counter screen (AID 743213); further: nearly all actives have a fitted effect of over 50% in size
How it was run: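 CellTiter-Glo was added to PPARd-bla HEK293H wells following 17 h compound treatment in the presence of 300 nM L165041. Luminescence was recorded after 30 min at room temperature.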

[12] = qHTS assay to identify small molecule agonists of the farnesoid-X-receptor (FXR) signaling pathway - cell viability counter screen (AID 743218); further: nearly all actives have a fitted effect of over 45% in size
How it was run: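 FXR-UAS-bla HEK 293T cells, plated 5 h at 37 C, were exposed to compounds for 16 h at 37 C. CellTiter-Glo was then added to the same wells as the bla readout; luminescence read after 30 min at room temperature.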

[13] = biological target: Vitamin D3 receptor (Homo sapiens) (UniProt P11473); assay: qHTS assay to identify small molecule antagonists of the vitamin D receptor (VDR) signaling pathway (AID 743223; active means well fitted inhibition curve with a large enough effect in the signal ratio in the repeat runs, not every such curve was filed as active; the % refers to the signal ratio)
Vitamin D3 receptor (Homo sapiens), sequence (P11473 whole entry, looked up): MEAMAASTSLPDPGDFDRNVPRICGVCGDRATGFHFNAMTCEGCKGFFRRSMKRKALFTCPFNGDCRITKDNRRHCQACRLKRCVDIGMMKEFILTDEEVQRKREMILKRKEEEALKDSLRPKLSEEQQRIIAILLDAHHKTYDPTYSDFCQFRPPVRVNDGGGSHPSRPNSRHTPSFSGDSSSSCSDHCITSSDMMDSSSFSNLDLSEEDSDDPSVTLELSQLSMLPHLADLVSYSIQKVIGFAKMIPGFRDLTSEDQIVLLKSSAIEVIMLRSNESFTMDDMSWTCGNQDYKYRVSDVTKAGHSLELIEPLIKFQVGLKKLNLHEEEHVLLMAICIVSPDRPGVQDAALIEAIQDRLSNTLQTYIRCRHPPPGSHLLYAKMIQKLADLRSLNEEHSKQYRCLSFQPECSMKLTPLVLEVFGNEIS
How it was run: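 Beta-lactamase activity in VDR-bla cells is measured by FRET substrate fluorescence (2 h, room temperature) after cells spend 16 h at 37C with test compound and 3 nM final 1alpha,25-dihydroxyvitamin D3.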

[14] = biological target: Retinoic acid receptor RXR-alpha (Homo sapiens) (UniProt P19793); assay: qHTS assay to identify small molecule agonists of the RXR signaling pathway (AID 1159527; calls by dose curve; further: nearly all actives have a fitted effect of over 35% in size)
Retinoic acid receptor RXR-alpha (Homo sapiens), sequence (P19793 whole entry, looked up): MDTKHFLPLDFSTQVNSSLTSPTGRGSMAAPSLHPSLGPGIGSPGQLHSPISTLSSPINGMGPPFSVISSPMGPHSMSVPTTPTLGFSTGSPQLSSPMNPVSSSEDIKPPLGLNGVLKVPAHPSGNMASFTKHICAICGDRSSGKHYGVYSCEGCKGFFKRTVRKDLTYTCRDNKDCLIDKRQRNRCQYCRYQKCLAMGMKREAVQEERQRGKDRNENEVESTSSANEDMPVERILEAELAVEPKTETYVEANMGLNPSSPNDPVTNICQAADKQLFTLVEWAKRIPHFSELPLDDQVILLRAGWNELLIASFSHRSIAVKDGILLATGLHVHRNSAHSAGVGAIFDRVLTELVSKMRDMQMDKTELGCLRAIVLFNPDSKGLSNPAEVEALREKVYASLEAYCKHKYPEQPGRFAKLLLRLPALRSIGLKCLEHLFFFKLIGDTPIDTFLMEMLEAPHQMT
How it was run: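 Fluorescence ratio readout (460 vs 530 nm) from GeneBLAzer RXR-alpha HEK 293T cells after 16 hr compound treatment; cells seeded 5 hr beforehand in low-serum, charcoal-stripped medium.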

[15] = biological target: Peroxisome proliferator-activated receptor delta (Homo sapiens) (UniProt Q03181); assay: qHTS assay to identify small molecule agonists of the peroxisome proliferator-activated receptor delta (PPARd) signaling pathway (AID 743212; calls by dose curve)
Peroxisome proliferator-activated receptor delta (Homo sapiens), sequence (Q03181 whole entry, looked up): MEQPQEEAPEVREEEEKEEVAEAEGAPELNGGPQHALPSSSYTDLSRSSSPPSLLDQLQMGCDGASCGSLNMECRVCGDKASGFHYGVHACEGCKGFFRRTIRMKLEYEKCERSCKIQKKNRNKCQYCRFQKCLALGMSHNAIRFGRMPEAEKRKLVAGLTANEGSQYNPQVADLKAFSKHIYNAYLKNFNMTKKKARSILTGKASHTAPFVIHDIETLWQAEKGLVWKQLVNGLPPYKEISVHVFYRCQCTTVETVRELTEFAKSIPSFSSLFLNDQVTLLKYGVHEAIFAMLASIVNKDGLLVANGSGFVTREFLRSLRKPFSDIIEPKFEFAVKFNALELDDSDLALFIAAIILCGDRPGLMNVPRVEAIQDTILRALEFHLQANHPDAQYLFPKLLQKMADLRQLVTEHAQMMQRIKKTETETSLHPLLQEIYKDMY
How it was run: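 GeneBLAzer UAS-bla HEK293H cells carrying a PPARδ construct were exposed to compounds at 37 °C. Beta-lactamase activity was read by FRET fluorescence after 2 h at room temperature with LiveBLAzer B/G substrate.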

[16] = biological target: Peroxisome proliferator-activated receptor delta (Homo sapiens) (UniProt Q03181); assay: qHTS assay to identify small molecule antagonists of the peroxisome proliferator-activated receptor delta (PPARd) signaling pathway (AID 743215; active means well fitted inhibition curve with a large enough effect in the signal ratio in the repeat runs, not every such curve was filed as active; the % refers to the signal ratio;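 further: cells stimulated with agonist L165041 at 300 nM final during compound exposure; series mostly up to about 62 µM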)
How it was run: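 PPARd UAS-bla HEK293H cells were pre-incubated 5 h at 37 C, then given test compounds in DMSO plus agonist L165041 (300 nM final). After 17 h at 37 C, beta-lactamase FRET substrate was added; fluorescence read after 2 h at room temperature.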

[17] = biological target: Bile acid receptor (Homo sapiens) (UniProt Q96RI1); assay: qHTS assay to identify small molecule antagonists of the farnesoid-X-receptor (FXR) signaling pathway (AID 743217; active means well fitted inhibition curve with a large enough effect in the signal ratio in the repeat runs, not every such curve was filed as active; the % refers to the signal ratio)
Bile acid receptor (Homo sapiens), sequence (Q96RI1 whole entry, looked up): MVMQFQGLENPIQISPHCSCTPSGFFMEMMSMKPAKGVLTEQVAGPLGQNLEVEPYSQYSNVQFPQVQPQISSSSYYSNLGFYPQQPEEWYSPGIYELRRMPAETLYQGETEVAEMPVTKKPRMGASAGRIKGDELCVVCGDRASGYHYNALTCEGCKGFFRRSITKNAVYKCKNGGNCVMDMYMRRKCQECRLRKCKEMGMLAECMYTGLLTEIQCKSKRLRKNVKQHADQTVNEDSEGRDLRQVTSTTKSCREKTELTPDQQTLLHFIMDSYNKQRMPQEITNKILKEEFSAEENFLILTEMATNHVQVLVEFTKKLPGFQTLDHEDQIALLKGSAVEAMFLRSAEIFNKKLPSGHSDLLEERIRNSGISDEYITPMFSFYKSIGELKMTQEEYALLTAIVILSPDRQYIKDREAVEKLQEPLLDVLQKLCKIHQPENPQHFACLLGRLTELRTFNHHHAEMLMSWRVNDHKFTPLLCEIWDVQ
How it was run: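 FXR-UAS-bla HEK 293T cells pre-incubated 5 h at 37 °C, then exposed to compounds with chenodeoxycholic acid (50 uM final) for 16 h at 37 °C. Beta-lactamase reporter read by LiveBLAzer B/G FRET substrate fluorescence after 2 h at room temperature.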

[18] = biological target: Bile acid receptor (Homo sapiens) (UniProt Q96RI1); assay: qHTS assay to identify small molecule agonists of the farnesoid-X-receptor (FXR) signaling pathway (AID 743220; active means well fitted activation curve with a large enough effect in the signal ratio in the repeat runs, not every such curve was filed as active; the % refers to the signal ratio)
How it was run: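 Beta-lactamase reporter under UAS control in GeneBLAzer FXR HEK 293T cells (5000/well) measured with LiveBLAzer FRET substrate after 2 h at room temperature. Compound exposure lasted 16 h at 37C.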

[19] = qHTS assay to identify small molecule antagonists of the farnesoid-X-receptor (FXR) signaling pathway - cell viability counter screen (AID 743221; active means well fitted cell-killing curve with a large enough effect in the repeat runs, not every such curve was filed as active; further: nearly all actives have a fitted effect of over 50% in size)
How it was run: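 Compound effects on cell number were measured as CellTiter-Glo luminescence in HEK 293T cells expressing FXR-UAS-bla, after 16 h at 37 C with 50 uM CDCA (final).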

[20] = biological target: Vitamin D3 receptor (Homo sapiens) (UniProt P11473); assay: qHTS assay to identify small molecule agonists of the vitamin D receptor (VDR) signaling pathway (AID 743222; calls by dose curve)
How it was run: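 VDR-bla cells were plated 4 h at 37C/5% CO2, then exposed to compounds in DMSO for 16 h. After LiveBLAzer B/G FRET substrate addition and 2 h at room temperature, beta-lactamase reporter fluorescence was read.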

Measured: Potency

Nc1nc(N)c2nc(CNc3ccc(C(=O)N[C@@H](CCC(=O)O)C(=O)O)cc3)cnc2n1
inactive: [3] | [5] | [6] | [7] | [8] | [9]
active: [1] 28.8 nM | [2] 28.8 nM | [4] 51300 nM

CCN(CC)C(C)CN1c2ccccc2Sc2ccccc21 (stereo unspecified)
not listed: [9] | [15] | [16] | [17] | [18] | [19] | [20]
inactive: all other assays above

O=C1Nc2cc(Cl)ccc2Oc2ccccc21
not listed: [9]
inactive: all other assays above

CC(=O)O[C@H]1C[C@@H]2CC[C@@H]3[C@H](CC[C@@]4(C)[C@H]3C[C@H]([N+]3(C)CCCCC3)[C@@H]4OC(C)=O)[C@@]2(C)C[C@@H]1N1CCCCC1
not listed: [9] | [13] | [16] | [20]
inactive: all other assays above

CC(C)c1ccc2c(C(C)C)cc(C(C)C)c(S(=O)(=O)O)c2c1
not listed: [9] | [13] | [20]
inactive: all other assays above

CC(C)c1ccccc1C(C)C
not listed: [9] | [13] | [17] | [18]
inactive: all other assays above

CC(C)(C)c1ccc(OCC2CO2)cc1 (stereo unspecified)
not listed: [9] | [13] | [16] | [17] | [18]
inactive: all other assays above

COc1ccc(C(C)=O)cc1
inactive: [11] | [13] | [1] | [2] | [3] | [4] | [5] | [6] | [7] | [8] | [9]
